# Experimental data from PubChem BioAssay AID1456 (Vanderbilt High Throughput Screening Facility, 2008).
# Hit rate of the full screen: of about 190,000 compounds, about 4,100 (2.2%) were called active.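 How the source made its calls: active means thallium flux slope and its plate-corrected score both differing from the plate sample mean at a set confidence after two filtering rounds, in either direction; inactive means the rest.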 The list comes from a sample in which actives are over-represented; it also holds similar structures and randomly drawn compounds.
# Target: Solute carrier family 12 member 5 (Homo sapiens) (UniProt Q9H2X9)
# Assay: modulation of human KCC2 ion transport – cell-based, HEK293 KCC2, FluoZin-2 fluorescence, MLSMR, primary screen (AID 1456);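 further: slope of fluorescence scaled to starting intensity during 10 to 20 s after thallium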
# Details: KCC2 cells, thallium flux FluoZin-2 fluorescence; at 10 µM
# Chain of Solute carrier family 12 member 5 (Homo sapiens) (Q9H2X9 whole entry, looked up): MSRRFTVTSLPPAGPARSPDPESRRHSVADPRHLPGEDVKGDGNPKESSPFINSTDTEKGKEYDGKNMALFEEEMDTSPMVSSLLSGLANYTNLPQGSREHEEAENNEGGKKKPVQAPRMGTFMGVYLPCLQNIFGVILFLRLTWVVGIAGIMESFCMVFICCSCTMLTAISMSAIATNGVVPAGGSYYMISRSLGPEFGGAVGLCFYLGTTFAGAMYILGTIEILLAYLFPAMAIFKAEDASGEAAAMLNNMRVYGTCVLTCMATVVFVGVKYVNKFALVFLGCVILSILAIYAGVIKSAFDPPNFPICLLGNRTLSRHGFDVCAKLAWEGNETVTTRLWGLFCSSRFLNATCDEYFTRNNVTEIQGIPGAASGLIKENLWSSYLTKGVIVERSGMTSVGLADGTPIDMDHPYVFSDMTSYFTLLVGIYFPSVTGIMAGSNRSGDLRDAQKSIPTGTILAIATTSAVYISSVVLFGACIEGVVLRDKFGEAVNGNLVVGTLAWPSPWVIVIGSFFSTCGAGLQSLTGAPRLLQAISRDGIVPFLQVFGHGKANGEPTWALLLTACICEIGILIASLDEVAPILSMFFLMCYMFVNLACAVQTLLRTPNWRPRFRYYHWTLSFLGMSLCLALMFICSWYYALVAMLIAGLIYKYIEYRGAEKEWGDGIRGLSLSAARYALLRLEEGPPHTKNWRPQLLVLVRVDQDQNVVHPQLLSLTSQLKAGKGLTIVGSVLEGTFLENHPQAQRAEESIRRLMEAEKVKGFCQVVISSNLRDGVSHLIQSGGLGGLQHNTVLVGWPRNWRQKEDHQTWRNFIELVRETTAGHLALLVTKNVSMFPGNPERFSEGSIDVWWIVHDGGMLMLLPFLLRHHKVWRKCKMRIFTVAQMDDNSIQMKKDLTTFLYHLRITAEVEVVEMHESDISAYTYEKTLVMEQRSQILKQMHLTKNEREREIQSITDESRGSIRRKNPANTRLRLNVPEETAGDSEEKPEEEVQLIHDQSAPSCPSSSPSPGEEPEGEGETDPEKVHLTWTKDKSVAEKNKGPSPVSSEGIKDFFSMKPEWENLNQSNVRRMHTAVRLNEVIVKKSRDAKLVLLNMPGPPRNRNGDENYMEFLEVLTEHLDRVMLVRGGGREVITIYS
row,SMILES,B-score of Tl+ flux slope (higher = more flux/activation; lower = inhibition)
1,CC1CCN(c2c(NCc3ccc(C(=O)NCc4ccccc4)cc3)c(=O)c2=O)CC1,-1.1 (inactive)
2,Cc1ccccc1-c1nc(CS(=O)(=O)CC(=O)N2CCc3ccccc3C2)c(C)o1,-3.98 (active)
3,Fc1ccc2nc(-c3ccccc3)nc(SCc3nnc(-c4ccccc4)o3)c2c1,41.8 (active)
4,Nc1scc[n+]1Cc1cccc2cccnc12,-0.326 (inactive)
5,CC1CCCC(C)N1CCCNC(=O)c1cc2c(=O)n(C)c3ccccc3c2n1C (centres undefined),-1.27 (inactive)
6,O=C(COC(=O)c1ccccc1C(=O)c1ccccc1)c1ccco1,-0.42 (inactive)
7,Cc1ccc(OCC(=O)NNC(=S)NCc2ccccc2)cc1,9.51 (active)
8,C/C(CC(C)C)=N\Oc1nc(C)cc(C)n1,-1.12 (inactive)
9,C=CCn1c(=S)[nH]c2scc(-c3ccco3)c2c1=O,111 (active)
10,CCn1c(SCC(=O)N/N=C/c2ccccc2OCC(=O)O)nnc1-c1ccc(C(C)(C)C)cc1,-0.932 (inactive)
11,COc1ccc(Cl)cc1NC(=O)CCN1CCOCC1,-0.478 (inactive)
12,COc1ccc(NC(=O)C(C)SCc2ccccc2)cc1 (centres undefined),-0.536 (inactive)
13,O=C(Nc1cn(-c2ccccc2)nc1-c1ccccc1)c1ccccc1,-1.74 (inactive)
14,COc1ccccc1OCC(=O)O/N=C(\N)c1ccccn1,0.265 (inactive)
15,c1ccc(-c2nnc3n2NC(c2ccc4c(c2)OCO4)S3)cc1 (centres undefined),17.9 (active)
16,COc1ccc(CCNC(=O)C(=O)NCC2CCNCC2)cc1OC,0.52 (inactive)
17,Cc1ccc(NC(=S)N/N=C2/CCCc3c(C)cc(C)cc32)cc1,0.076 (inactive)
18,O=C(CCSc1ccccc1)N1CCN(c2ccccc2F)CC1,-1.46 (inactive)
19,CC(=O)Cc1nsc(NC(=O)c2ccc(Cl)cc2Cl)n1,1.49 (inactive)
20,CCOC(=O)Cc1cc(=O)[nH]c(/N=C(\N)Nc2ccc(OC)cc2)n1,-0.288 (inactive)
21,O=c1c2c3c(sc2n(CCN2CCCC2)c(=O)n1Cc1ccccc1)CCCCC3,-0.146 (inactive)
22,Cc1ccc(NS(=O)(=O)c2ccc(N/N=C/c3ccccc3OCC(=O)O)c([N+](=O)[O-])c2)c(C)c1,-0.087 (inactive)

row,SMILES,B-score of Tl+ flux slope (higher = more flux/activation; lower = inhibition)
1,O=C(Nc1ccncc1)c1cc2ccccc2o1,2.22 (inactive)
2,S=c1nccc(-c2cc(Cl)sc2Cl)[nH]1,7.16 (active)
3,Cc1[nH]n(-c2ccccc2)c(=O)c1N=Nc1ccccc1C(=O)N1CCCCC1,5.68 (active)
4,CC(C)Oc1ccc(CCC(=O)NNC(=S)NCc2ccccc2)cc1,-1.38 (inactive)
5,Cc1nnc(SCC(=O)N2CCc3ccccc3C2)s1,0.173 (inactive)
6,Cc1ccccc1NC(=O)c1ccccc1,0.272 (inactive)
7,Cc1cccc(OCC(=O)Nc2ccccc2F)c1,0.917 (inactive)
8,C[C@@H](C(=O)Nc1ccc2ccccc2c1)[C@@H]1C[C@@]1(C)[C@@H](NC(=O)c1cccnc1)c1ccccc1,-2.53 (active)
9,N#Cc1ccccc1Sc1ccccc1C(=O)OCC(=O)NC1CCCCC1,-0.81 (inactive)
10,Cc1ccc(Oc2cnn(-c3ccccc3)c(=O)c2Br)cc1,-2.71 (inactive)
11,COc1ccc(Cl)cc1CSc1ncn[nH]1,-1.03 (inactive)
12,CCOC(=O)c1cc2cc(-c3c(C(=O)OCC)oc4cc(O)cc(O)c4c3=O)ccc2o1,-1.36 (inactive)
13,CC1=NNC(=O)C1CCC(=O)N/N=C(\C)c1ccc(Cl)cc1 (centres undefined),-0.012 (inactive)
14,CCc1nnc(NC(=O)c2sc3nc(C)cc(COC)c3c2N)s1,0.922 (inactive)
15,O=c1[nH]c2ccccc2s1,10.2 (active)
16,Cc1cc(-c2n[nH]c(=S)n2/N=C/c2ccco2)n[nH]1,-0.111 (inactive)
17,CC(C)Oc1ccc(Cc2n[nH]c(=S)n2Cc2ccccc2)cc1Cl,0.809 (inactive)
18,Cc1ccccc1Nc1c(-c2ccccc2)nc2ncccn12,-0.0089 (inactive)
19,O=C(CSc1nnc2n1CCCN2)c1ccccc1,-0.0921 (inactive)
20,S=c1[nH]nc(NCCc2ccccc2)s1,-1.55 (inactive)
21,COc1ccccc1CNC(=O)Cn1c(=O)oc2cc(Cl)ccc21,0.172 (inactive)
22,CCN(CC)CCn1cnc2c1c(=O)n(CCOC(=O)c1cc(OC)c(OC)c(OC)c1)c(=O)n2C,-0.175 (inactive)

row,SMILES,B-score of Tl+ flux slope (higher = more flux/activation; lower = inhibition)
1,Cc1cc(C)n(CC(C)NCc2c(C(=O)N3CCOCC3)nc3c(C)cccn23)n1 (centres undefined),0.104 (inactive)
2,C=CCN(C(=O)Nc1ccc2c(c1)nc(C)n2C)c1ccccc1,-0.205 (inactive)
3,CCOc1c(Nc2cccc(Cl)c2)c(=O)c1=O,-0.192 (inactive)
4,Fc1ccc(COc2cccc(-c3n[nH]c(=S)o3)c2)cc1,69.9 (active)
5,CCCc1c(C(=O)O)cnn1-c1ccc(Cl)cc1,-0.00741 (inactive)
6,c1ccc2c(CSCc3nc4ccccc4[nH]3)cccc2c1,-2.07 (inactive)
7,CC(C)(C)Cc1nnc(NC(=O)c2cc(-c3ccccc3)nc3ccccc23)s1,0.0714 (inactive)
8,COc1cc(OC)cc(C(=O)NC(=S)N2CCN(c3ccc(C(F)(F)F)cc3[N+](=O)[O-])CC2)c1,6.75 (active)
9,O=C(Cn1nnc(-c2ccccc2)n1)NCc1ccc2c(c1)OCO2,-1.86 (inactive)
10,Cc1cccc(C)c1NC(=O)CSc1nnc(-c2ccccc2)n1Cc1ccc2c(c1)OCO2,-0.0425 (inactive)
11,Cn1c(C(=O)NCCCN2CCN(c3cccc(Cl)c3)CC2)cc2c(=O)n(C)c3ccccc3c21,0.0429 (inactive)
12,Cc1cc(C)nc(SCC(=O)N(C)C)n1,-0.609 (inactive)
13,COC(=O)c1sccc1NC(=O)c1csc2c1CCCC2,-0.108 (inactive)
14,O=C(C[n+]1cc(-c2ccc(Cl)c(Cl)c2)n2c1CCC2)c1cccs1,0.636 (inactive)
15,Cn1c(=O)cc(OCC(=O)N2CCN(c3ccccc3F)CC2)c2ccccc21,-0.0376 (inactive)
16,S=C1Nc2cc(Cl)ccc2Sc2ccccc21,8.4 (active)
17,COCCCNC(=O)c1ccc2c(c1)ncn2-c1ccccc1OC,-0.0358 (inactive)
18,COC(=O)c1ccc(S(=O)(=O)N(CCO)Cc2ccccc2)n1C,0.0796 (inactive)
19,Cc1cc(C)nc(SC(C)C(=O)N/N=C/c2cccs2)n1 (centres undefined),5.07 (active)
20,CCCC(=O)Nc1nnc(-c2ccccc2)o1,1.22 (inactive)
